Reference: the supplement of paper PMC9446081
± gives the standard deviation of the averaged measurements.

Tests used:
Assay in all cases: relative enzymatic activity vs untreated control (fraction); higher = less inhibition
Details in all cases: 100 µM; incubation time: 2 h at 37 C
[1] = tested on: DNA gyrase
Protocol: (§1)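 In vitro enzymatic inhibition assays (ProFoldin kits) for 12 purified essential E. coli enzymes or complexes, each treated with 218 active antibacterial compounds at 100 µM for 2 h at 37°C. Read-outs were fluorescence or absorbance (phosphate detection, dye binding), converted to activity via standard curves and expressed relative to untreated DMSO controls.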

[2] = target: DNA helicase (UniProt P0ACB1)
Protocol: as §1

[3] = target: DNA ligase (UniProt B1XA82)
Protocol: as §1

[4] = target: DNA polymerase (UniProt P10443)
Protocol: as §1

[5] = target: DNA primase (UniProt P0ABS7)
Protocol: as §1

[6] = target: GlmU (UniProt A7ZTU1)
Protocol: as §1

[7] = target: Guanlyate kinase (UniProt Q0TBG1)
Protocol: as §1

[8] = target: MurA (UniProt Q3YX52)
Protocol: as §1

[9] = target: T1, MurD (UniProt P14900)
T1 sequence (whole entry): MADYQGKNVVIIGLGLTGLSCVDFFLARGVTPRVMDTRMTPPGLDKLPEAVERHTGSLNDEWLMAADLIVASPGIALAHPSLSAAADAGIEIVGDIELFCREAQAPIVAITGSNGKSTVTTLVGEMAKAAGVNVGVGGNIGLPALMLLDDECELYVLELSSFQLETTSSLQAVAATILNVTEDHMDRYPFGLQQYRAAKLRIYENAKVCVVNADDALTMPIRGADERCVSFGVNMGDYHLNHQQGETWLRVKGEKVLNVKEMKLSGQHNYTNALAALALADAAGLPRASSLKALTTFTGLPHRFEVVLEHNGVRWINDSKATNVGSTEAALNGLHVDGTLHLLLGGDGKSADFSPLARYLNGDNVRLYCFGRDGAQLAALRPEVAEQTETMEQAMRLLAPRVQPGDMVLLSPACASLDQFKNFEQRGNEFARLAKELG
Protocol: as §1

[10] = target: T2, MurF (UniProt P11880)
T2 sequence (whole entry): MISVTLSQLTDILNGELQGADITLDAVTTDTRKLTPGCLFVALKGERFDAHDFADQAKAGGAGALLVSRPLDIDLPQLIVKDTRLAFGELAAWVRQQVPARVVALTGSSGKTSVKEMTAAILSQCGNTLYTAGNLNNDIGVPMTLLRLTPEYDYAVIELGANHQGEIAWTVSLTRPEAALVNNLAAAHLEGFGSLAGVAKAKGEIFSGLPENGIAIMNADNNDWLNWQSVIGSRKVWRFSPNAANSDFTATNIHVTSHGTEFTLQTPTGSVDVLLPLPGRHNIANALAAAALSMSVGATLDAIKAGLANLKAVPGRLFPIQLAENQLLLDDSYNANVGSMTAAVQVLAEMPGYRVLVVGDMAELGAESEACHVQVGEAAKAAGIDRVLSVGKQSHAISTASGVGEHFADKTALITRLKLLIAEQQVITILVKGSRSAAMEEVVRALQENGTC
Protocol: as §1

[11] = tested on: RNA polymerase
Protocol: as §1

Chain of DNA ligase (B1XA82 whole entry): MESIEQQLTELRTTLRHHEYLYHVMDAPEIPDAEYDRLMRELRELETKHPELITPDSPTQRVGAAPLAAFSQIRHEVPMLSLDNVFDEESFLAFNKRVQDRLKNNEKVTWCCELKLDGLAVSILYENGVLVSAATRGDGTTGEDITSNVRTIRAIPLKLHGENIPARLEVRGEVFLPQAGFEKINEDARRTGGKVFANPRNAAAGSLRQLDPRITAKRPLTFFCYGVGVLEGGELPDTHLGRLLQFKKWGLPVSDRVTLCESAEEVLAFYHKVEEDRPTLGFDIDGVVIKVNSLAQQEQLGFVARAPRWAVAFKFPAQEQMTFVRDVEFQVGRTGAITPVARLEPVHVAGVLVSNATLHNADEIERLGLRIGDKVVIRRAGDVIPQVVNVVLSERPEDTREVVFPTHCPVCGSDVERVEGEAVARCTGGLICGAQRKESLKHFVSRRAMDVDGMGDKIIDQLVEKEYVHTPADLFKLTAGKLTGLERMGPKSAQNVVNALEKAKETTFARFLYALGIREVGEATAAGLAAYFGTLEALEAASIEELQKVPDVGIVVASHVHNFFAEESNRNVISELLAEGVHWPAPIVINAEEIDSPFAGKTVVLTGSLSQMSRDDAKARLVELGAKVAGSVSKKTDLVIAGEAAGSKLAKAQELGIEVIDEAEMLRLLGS
Chain of Guanlyate kinase (Q0TBG1 whole entry): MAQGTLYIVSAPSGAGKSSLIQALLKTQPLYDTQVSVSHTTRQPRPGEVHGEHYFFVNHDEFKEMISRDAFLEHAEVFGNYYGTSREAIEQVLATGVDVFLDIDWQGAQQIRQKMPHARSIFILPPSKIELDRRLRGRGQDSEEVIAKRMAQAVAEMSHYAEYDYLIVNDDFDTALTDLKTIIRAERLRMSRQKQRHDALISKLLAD
Chain of GlmU (A7ZTU1 whole entry, looked up): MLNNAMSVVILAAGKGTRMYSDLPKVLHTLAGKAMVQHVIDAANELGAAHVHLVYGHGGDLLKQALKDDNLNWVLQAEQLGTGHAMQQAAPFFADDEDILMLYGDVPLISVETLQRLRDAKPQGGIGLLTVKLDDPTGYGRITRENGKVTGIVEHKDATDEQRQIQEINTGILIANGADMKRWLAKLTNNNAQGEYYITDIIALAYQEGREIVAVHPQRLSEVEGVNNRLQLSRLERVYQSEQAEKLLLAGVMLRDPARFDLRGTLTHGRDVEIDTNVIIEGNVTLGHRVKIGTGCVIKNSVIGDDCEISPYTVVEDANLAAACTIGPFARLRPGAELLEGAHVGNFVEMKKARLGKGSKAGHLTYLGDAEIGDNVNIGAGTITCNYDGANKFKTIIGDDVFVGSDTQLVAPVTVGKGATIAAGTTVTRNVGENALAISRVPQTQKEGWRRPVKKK
Chain of MurA (Q3YX52 whole entry): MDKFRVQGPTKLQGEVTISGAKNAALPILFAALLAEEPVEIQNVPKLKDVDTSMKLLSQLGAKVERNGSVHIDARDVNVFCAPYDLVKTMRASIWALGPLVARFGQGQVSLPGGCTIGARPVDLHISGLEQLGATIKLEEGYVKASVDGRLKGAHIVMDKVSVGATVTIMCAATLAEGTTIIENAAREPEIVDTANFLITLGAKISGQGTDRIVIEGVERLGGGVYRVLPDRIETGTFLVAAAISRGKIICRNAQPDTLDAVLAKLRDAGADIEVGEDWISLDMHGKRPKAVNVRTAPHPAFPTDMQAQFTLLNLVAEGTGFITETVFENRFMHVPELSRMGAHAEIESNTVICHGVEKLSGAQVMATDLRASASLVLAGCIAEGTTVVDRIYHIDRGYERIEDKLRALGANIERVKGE
Chain of DNA helicase (P0ACB1 whole entry): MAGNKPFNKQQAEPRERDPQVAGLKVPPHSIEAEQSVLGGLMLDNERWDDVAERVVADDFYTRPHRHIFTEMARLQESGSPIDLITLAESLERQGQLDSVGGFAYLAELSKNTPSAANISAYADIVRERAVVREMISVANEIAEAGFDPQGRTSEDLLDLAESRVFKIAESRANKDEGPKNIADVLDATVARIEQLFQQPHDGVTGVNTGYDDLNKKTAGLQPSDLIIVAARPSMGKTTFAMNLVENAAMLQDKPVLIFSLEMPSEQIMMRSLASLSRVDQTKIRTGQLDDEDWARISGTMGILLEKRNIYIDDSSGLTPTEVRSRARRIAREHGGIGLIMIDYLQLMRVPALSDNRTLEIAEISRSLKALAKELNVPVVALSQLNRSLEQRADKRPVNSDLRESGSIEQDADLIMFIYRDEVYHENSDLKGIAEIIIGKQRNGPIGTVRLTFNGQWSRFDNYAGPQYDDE
Chain of DNA primase (P0ABS7 whole entry): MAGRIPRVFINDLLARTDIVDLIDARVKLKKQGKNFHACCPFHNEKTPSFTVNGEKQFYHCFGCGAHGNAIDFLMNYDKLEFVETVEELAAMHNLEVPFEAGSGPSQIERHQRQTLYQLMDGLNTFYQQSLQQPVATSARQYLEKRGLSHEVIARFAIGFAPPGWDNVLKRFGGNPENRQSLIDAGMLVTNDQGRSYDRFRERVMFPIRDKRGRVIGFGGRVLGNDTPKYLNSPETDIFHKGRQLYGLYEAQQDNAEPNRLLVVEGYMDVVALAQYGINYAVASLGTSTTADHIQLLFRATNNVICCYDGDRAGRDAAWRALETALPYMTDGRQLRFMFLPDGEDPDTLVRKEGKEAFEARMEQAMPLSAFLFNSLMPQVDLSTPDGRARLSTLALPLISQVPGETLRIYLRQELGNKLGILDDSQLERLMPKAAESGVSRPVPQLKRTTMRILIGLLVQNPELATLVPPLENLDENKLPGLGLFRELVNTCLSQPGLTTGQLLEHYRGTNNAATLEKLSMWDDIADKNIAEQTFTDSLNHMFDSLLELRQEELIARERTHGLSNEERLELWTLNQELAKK
Chain of DNA polymerase (P10443 whole entry): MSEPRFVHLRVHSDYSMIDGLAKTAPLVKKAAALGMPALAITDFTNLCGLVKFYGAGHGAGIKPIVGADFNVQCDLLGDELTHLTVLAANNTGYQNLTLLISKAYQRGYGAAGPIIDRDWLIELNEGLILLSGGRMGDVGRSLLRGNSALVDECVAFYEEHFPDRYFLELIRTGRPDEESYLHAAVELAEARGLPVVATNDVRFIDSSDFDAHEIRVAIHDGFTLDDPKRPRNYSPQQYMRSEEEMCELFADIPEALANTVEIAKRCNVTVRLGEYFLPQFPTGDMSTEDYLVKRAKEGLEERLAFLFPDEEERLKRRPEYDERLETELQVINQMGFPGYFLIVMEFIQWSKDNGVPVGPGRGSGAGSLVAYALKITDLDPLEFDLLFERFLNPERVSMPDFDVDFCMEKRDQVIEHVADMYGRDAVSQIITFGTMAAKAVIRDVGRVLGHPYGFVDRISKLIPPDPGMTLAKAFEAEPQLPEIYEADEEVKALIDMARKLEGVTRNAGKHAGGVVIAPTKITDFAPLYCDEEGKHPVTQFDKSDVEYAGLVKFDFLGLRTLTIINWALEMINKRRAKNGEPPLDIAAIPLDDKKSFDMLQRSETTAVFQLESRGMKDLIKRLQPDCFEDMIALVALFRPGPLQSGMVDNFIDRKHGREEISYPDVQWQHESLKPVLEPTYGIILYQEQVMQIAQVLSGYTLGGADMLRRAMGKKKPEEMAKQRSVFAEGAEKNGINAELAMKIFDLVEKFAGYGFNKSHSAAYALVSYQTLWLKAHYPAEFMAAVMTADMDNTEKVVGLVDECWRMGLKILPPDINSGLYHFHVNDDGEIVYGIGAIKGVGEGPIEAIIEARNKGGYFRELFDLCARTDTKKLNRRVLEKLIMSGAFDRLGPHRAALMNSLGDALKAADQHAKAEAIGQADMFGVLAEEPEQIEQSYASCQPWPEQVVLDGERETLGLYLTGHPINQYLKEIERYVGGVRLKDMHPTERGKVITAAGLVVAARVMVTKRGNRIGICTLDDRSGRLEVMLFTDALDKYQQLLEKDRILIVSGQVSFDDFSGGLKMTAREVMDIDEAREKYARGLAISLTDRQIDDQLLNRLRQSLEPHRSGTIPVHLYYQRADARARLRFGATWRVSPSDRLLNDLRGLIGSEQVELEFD

SMILES	relative enzymatic activity [1]	relative enzymatic activity [2]	relative enzymatic activity [3]	relative enzymatic activity [4]	relative enzymatic activity [5]	relative enzymatic activity [6]	relative enzymatic activity [7]	relative enzymatic activity [8]	relative enzymatic activity [9]	relative enzymatic activity [10]	relative enzymatic activity [11]
O=c1[nH]c(=O)n(C2CC(O)C(CO)O2)cc1F (stereo not drawn)	0.98 ± 0.053	0.557 ± 0.14	1.15 ± 0.19	1.2 ± 0.26	0.657 ± 0.14	1.09 ± 0.097	1.03 ± 0.036	0.856 ± 0.064	0.597 ± 0.4	0.931 ± 0.18	0.84 ± 0.0053
O=C(NO)c1cn(-c2cccc(C(=O)N3CCC4(CC3)C(=O)NCN4c3ccccc3)c2)nn1	≤ 0	0.0673 ± 0.0027	0.205 ± 0.025	0.00452 ± 0.00034	≤ 0	0.656 ± 0.088	≤ 0	0.245 ± 0.072	0.36 ± 0.22	0.634 ± 0.13	0.00747 ± 0.0021
CCCN1C[C@H](C)[C@@H](O)[C@](C)(O)[C@@H](CC)OC(=O)[C@H](C)[C@@H](O[C@H]2C[C@@](C)(OC)[C@@H](O)[C@H](C)O2)[C@H](C)[C@@H](O[C@@H]2O[C@H](C)C[C@H](N(C)C)[C@H]2O)[C@](C)(O)C[C@H]1C	0.764 ± 0.38	0.556 ± 0.17	0.802 ± 0.014	1.09 ± 0.11	0.868 ± 0.012	1.073 ± 0.0078	0.858 ± 0.12	0.761 ± 0.074	0.596 ± 0.42	0.968 ± 0.17	0.766 ± 0.12
CON=C(C(=O)NC1C(=O)N2C(C(=O)O)=C(CSC(=O)c3ccco3)CSC12)c1csc(N)n1.Cl (stereo not drawn)	0.933 ± 0.033	0.388 ± 0.053	1.07 ± 0.033	0.476 ± 0.67	0.657 ± 0.15	0.844 ± 0.063	0.949 ± 0.12	0.0647 ± 0.013	0.551 ± 0.37	0.95 ± 0.2	0.832 ± 0.051
CN(C)c1ccc(O)c2c1C[C@H]1C[C@H]3[C@H](N(C)C)C(=O)[C@@H](C(N)=O)C(=O)[C@@]3(O)C(=O)[C@H]1C2=O	0.636 ± 0.27	0.47 ± 0.11	0.8372 ± 0.0039	0.973 ± 0.03	0.776 ± 0.056	1.03 ± 0.019	0.692 ± 0.016	0.306 ± 0.14	0.607 ± 0.43	0.981 ± 0.18	0.686 ± 0.011
N[C@@H]1[C@H]2CN(c3nc4c(cc3F)c(=O)c(C(=O)O)cn4-c3ccc(F)cc3F)C[C@@H]12	0.0708 ± 0.1	0.354 ± 0.0078	1.04 ± 0.084	1.14 ± 0.23	0.689 ± 0.063	0.912 ± 0.029	0.937 ± 0.033	0.596 ± 0.17	0.555 ± 0.39	0.928 ± 0.22	0.783 ± 0.071
Cc1cn(C2CC(N=[N+]=[N-])C(CO)O2)c(=O)[nH]c1=O (stereo not drawn)	0.801 ± 0.34	0.472 ± 0.1	1.38 ± 0.076	1.3 ± 0.36	0.692 ± 0.18	1.002 ± 0.0012	0.865 ± 0.097	0.77 ± 0.043	0.573 ± 0.35	0.97 ± 0.2	0.887 ± 0.0091
C=CC1=C(C(=O)O)N2C(=O)[C@@H](NC(=O)/C(=N\OCC(=O)O)c3csc(N)n3)[C@H]2SC1	0.321 ± 0.084	0.432 ± 0.089	0.941 ± 0.17	1.06 ± 0.23	0.662 ± 0.021	1.046 ± 0.0058	0.886 ± 0.1	0.0787 ± 0.0056	0.606 ± 0.41	0.954 ± 0.18	0.822 ± 0.32
CON=C1CN(c2nc3c(cc2F)c(=O)c(C(=O)O)cn3C2CC2)CC1CN.CS(=O)(=O)O (stereo not drawn)	0.058 ± 0.082	0.479 ± 0.14	1.09 ± 0.24	1.26 ± 0.31	0.805 ± 0.059	0.919 ± 0.027	0.856 ± 0.23	0.4853 ± 0.00068	0.503 ± 0.35	0.919 ± 0.19	0.88 ± 0.012
CN(C)CCOC(c1ccccc1)c1ccccc1.Cn1c(=O)c2[nH]c(Cl)nc2n(C)c1=O	0.811 ± 0.45	0.604 ± 0.17	1.01 ± 0.12	1.32 ± 0.34	0.75 ± 0.22	0.939 ± 0.018	1.05 ± 0.066	0.697 ± 0.022	0.596 ± 0.39	0.534 ± 0.75	0.923 ± 0.069
CO/N=C1\CN(c2nc3c(cc2F)c(=O)c(C(=O)O)cn3C2CC2)C[C@@H]1CN	0.0916 ± 0.13	0.4747 ± 0.0033	0.891 ± 0.14	0.53 ± 0.72	0.751 ± 0.05	0.979 ± 0.019	0.738 ± 0.26	0.631 ± 0.21	0.572 ± 0.38	0.964 ± 0.17	0.807 ± 0.074
N[C@H]1CCN(c2nc3c(cc2F)c(=O)c(C(=O)O)cn3-c2ccc(F)cc2F)C1	0.206 ± 0.29	0.461 ± 0.041	0.91 ± 0.23	1.17 ± 0.24	0.774 ± 0.035	0.955 ± 0.026	0.852 ± 0.12	0.521 ± 0.22	0.586 ± 0.39	0.924 ± 0.25	0.929 ± 0.12
C=C1c2cccc(O)c2C(=O)[C@@H]2C(=O)[C@]3(O)C(=O)[C@@H](C(N)=O)C(=O)[C@@H](N(C)C)[C@@H]3[C@@H](O)[C@H]12	0.554 ± 0.29	0.33 ± 0.051	0.848 ± 0.095	1.04 ± 0.31	0.707 ± 0.056	1.03 ± 0.018	0.679 ± 0.018	0.0871 ± 0.016	0.638 ± 0.46	1.06 ± 0.24	0.619 ± 0.015
